Data on 66 compounds can be found in ChEMBL document CHEMBL3988442, “University of Dundee, Small-Polar-MMV Screening Library” (2021).

The structures appear in SMILES notation. The campaign covered roughly 85,000 compounds. About 440 (0.52%) showed an effect of 50% or more. For the sample, strong results were picked, then their nearest neighbours and some compounds at random.

The assay can be described thus: In vitro enzyme assay to detect hydrolysis of chlorophenol red-beta-D-[…] directly proportional to the number of Toxoplasma stably expressing beta-galactosidase. The format is functional, organism-based, Toxoplasma gondii. Also on record: scale not given: in the data most compounds retested in dose-response had high values.

Take `O=C1NC[C@H]2NCCC[C@@H]12`: under “50 µM”, the “Percent Effect” value is -10.77%.

In the case of `O=C1CC(c2cccnc2)=NCCN1`, the “Percent Effect” value (50 µM) was 42.08%.

For `COc1cccc(N2CCNCC2C)c1` (stereo unspecified), for the setting “50 µM”, the “Percent Effect” value was determined as 93.04%.

As to `NC1CCN(CC(F)F)C1` (stereo unspecified), the “Percent Effect” value (50 µM) worked out at -7.731%.

As for `Cc1ccc(C(=O)N2C[C@@H]3OCCN(C)[C@@H]3C2)cn1.O=C(O)C(F)(F)F`, for the setting “10 µM”, the “Percent Effect” value was 3.64%.

As for `Cc1cc(C2CCCN2)on1` (stereo unspecified), the “Percent Effect” value (50 µM) was -7.97%.

As for `NCCCN1CCN(c2ccccc2)CC1`, for the setting “50 µM”, the “Percent Effect” value was determined as 0.9017%.

Regarding `CC(C)CC(=O)NC1CC2(CCN(CCF)CC2)Oc2ccccc21.O=C(O)C(F)(F)F` (stereo unspecified), under “10 µM”, the “Percent Effect” value stood at -26.74%.

Take `CCc1cnc(N2CCNCC2)s1`: the “Percent Effect” value (50 µM) is recorded as 54.04%.

For `N[C@H]1[C@@H]2CC[C@H]1CN(CCn1cc(Cl)cn1)C2`, the “Percent Effect” value (50 µM) is 17.19%.

In the case of `CN1CCN(c2cccc(C#N)n2)CC1`, for the setting “50 µM”, the “Percent Effect” value stood at 4.938%.

`CCCn1nnnc1CN1CCN(CC)CC1`: the “Percent Effect” value (50 µM) is recorded as -8.148%.

Take `O=C(C[C@@H]1COC[C@H]2CN(Cc3cccnc3)C[C@@H]12)N1CCCC1.O=C(O)C(F)(F)F.O=C(O)C(F)(F)F`: the “Percent Effect” value (10 µM) is on record as -13.82%.

In the case of `CCCN1CCN(Cc2nccn2C)CC1`, the “Percent Effect” value (50 µM) is 5.907%.

On to `CN1CCCN(C(=O)COc2ccc(Br)cc2)CC1`, for which the “Percent Effect” value (50 µM) turned out to be 68.33%.

Regarding `O=C(O)C(F)(F)F.O=C(O)[C@]12CCCN(C3CCOC3)C[C@H]1CN(c1ncccn1)C2` (stereo partly specified), the “Percent Effect” value (10 µM) is on record as 3.821%.

With `CN(C)c1ncc2c(n1)C1(CCN(CC3CC3)C1)COC2.O=C(O)C(F)(F)F` (stereo unspecified), the “Percent Effect” value (10 µM) turned out to be -3.49%.

For the compound `COC[C@H]1CCC[C@]12CN(Cc1cccc(C)n1)CCO2`, the “Percent Effect” value (10 µM) came to 72.48%.

In the case of `COCCN1CCN(c2ccc(OC)cc2)CC1`, the “Percent Effect” value (50 µM) came to -4.401%.

In the case of `Cc1cnc(N2CCNCC2)s1`, the “Percent Effect” value (50 µM) is reported as 5.738%.

Take `CC1CN(C)CCC1=O` (stereo unspecified): the “Percent Effect” value (50 µM) is reported as 95.15%.

As for `C[S+](C)[c-]1c(=O)[nH]c(=O)n(CCc2ccc(F)cc2)c1=O`, the “Percent Effect” value (10 µM) is 11.54%.

Regarding `COCCN1C(=O)CC[C@@H]2[C@@H]1CCN2Cc1c(C)noc1C.O=C(O)C(F)(F)F`, for the setting “10 µM”, the “Percent Effect” value was 17.34%.

On to `c1nc(N2CCOCC2)nc2c1COCC21CCN(CC2CC2)C1` (stereo unspecified), for which, under “10 µM”, the “Percent Effect” value stood at 63.85%.

Regarding `CNC(CCO)Cc1ccccc1` (stereo unspecified), the “Percent Effect” value (50 µM) is on record as -16.85%.

`NCCc1ccsc1`: the “Percent Effect” value (50 µM) was 4.76%.

Take `COCCN1CCC2(COCc3cnc(N4CCOCC4)nc32)C1.O=C(O)C(F)(F)F` (stereo unspecified): the “Percent Effect” value (10 µM) is -0.4992%.

On to `O=C(C[C@@H]1COC[C@H]2CN(Cc3ccncc3)C[C@@H]12)N1CCCC1`, for which, for the setting “10 µM”, the “Percent Effect” value worked out at 95.78%.

For the compound `CCN1CCN(Cc2nnnn2C2CC2)CC1`, the “Percent Effect” value (50 µM) stood at 99.81%.

Consider `O=C1C[C@H]2CC[C@@H](CN1)N2C1CSCCSC1`, for which the “Percent Effect” value (10 µM) is listed as -1.323%.

Turning to `CC1CN(C)CCN1Cc1nc(N)nc(N(C)C)n1` (stereo unspecified), for the setting “50 µM”, the “Percent Effect” value came out at 17%.

As for `Clc1cnccc1CN1CCC2(CCOC2)C1` (stereo unspecified), the “Percent Effect” value (50 µM) is on record as 3.263%.

As for `CN(CC(N)=O)C1Cc2ccccc2C1`, for the setting “50 µM”, the “Percent Effect” value was found to be -5.488%.

In the case of `c1nc(N2CCNCC2)c2sccc2n1`, the “Percent Effect” value (50 µM) was found to be 52.15%.

As to `CC(C)(C)OC(=O)NC1CC2(CNC2)C1`, under “50 µM”, the “Percent Effect” value is on record as -10.31%.

On to `COc1ccc(CCN)c(Cl)c1`, for which, where the note is “50 µM”, the “Percent Effect” value is 6.537%.

`CC(=O)N1N=C(c2cccnc2)CC1c1ccco1` (stereo unspecified): the “Percent Effect” value (50 µM) turned out to be 88.79%.

Consider `Cc1cc(C(=O)N2CC[C@H]3CC[C@@H](C2)N3)nc(C)n1`, for which, for the setting “50 µM”, the “Percent Effect” value turned out to be 2.124%.

With `Cn1c(CCN2CCN(c3ccc(O)cc3)CC2)nc2ccccc21`, the “Percent Effect” value (10 µM) came to 79.1%.

Regarding `COc1ccc(Cl)c(N2CCNCC2)c1`, the “Percent Effect” value (50 µM) is listed as 12.14%.

Take `Cc1nc(C)c(CN2CC3(CCNCC3)OC2=O)s1`: the “Percent Effect” value (50 µM) is -5.089%.

Regarding `NC1CCN(CC(F)F)CC1`, the “Percent Effect” value (50 µM) is 56.61%.

Turning to `CO[C@H]1CCN(c2ncc(F)cn2)[C@@H]2CN(Cc3ccco3)C[C@H]12.O=C(O)C(F)(F)F.O=C(O)C(F)(F)F`, the “Percent Effect” value (10 µM) was determined as 10.96%.

Regarding `CCC(O)CN1CCN(C(=O)Cc2cc(C)ccc2OC)CC1` (stereo unspecified), the “Percent Effect” value (10 µM) was 16.53%.

Take `OCC1CCC2(CCCC2)CN1` (stereo unspecified): the “Percent Effect” value (50 µM) turned out to be 23.34%.

Consider `NCCC1COc2ccccc2O1` (stereo unspecified), for which the “Percent Effect” value (50 µM) is 1.961%.

With `Cn1cc(CCN)nn1`, the “Percent Effect” value (50 µM) came out at 26.5%.

Take `COc1ccc(CN2CC[C@@]3(O)CCCC[C@H]3C2)cn1`: under “50 µM”, the “Percent Effect” value is reported as -5.926%.

With `CCc1nsc(N2CCNCC2)n1`, the “Percent Effect” value (50 µM) is 12.31%.

On to `COC[C@@H]1CCC[C@]12CN(Cc1cccc(C)n1)CCO2.O=C(O)C(F)(F)F.O=C(O)C(F)(F)F`, for which the “Percent Effect” value (10 µM) is -5.738%.

In the case of `CN1CCCN(C(=O)COc2ccccc2)CC1`, the “Percent Effect” value (50 µM) is -9.111%.

Take `CC[C@@H]1N(Cc2ccncc2)CCC[C@]12CCC(=O)N2C.O=C(O)C(F)(F)F.O=C(O)C(F)(F)F`: the “Percent Effect” value (10 µM) is given as -4.695%.

Turning to `CC(c1nc(C(C)(C)C)no1)N1CCN(C)CC1` (stereo unspecified), the “Percent Effect” value (50 µM) is given as 8.823%.

On to `COc1ccc(C)cc1CC(=O)N1CCN(CC(C)O)CC1` (stereo unspecified), for which the “Percent Effect” value (10 µM) is given as -5.451%.

Turning to `NCCc1ccc(F)cn1`, the “Percent Effect” value (50 µM) was 2.533%.

As for `Cc1cc(CNC(C)Cn2cccn2)on1` (stereo unspecified), where the note is “50 µM”, the “Percent Effect” value was 9.614%.

As for `COc1ccc(C)cc1CC(=O)N1CCN(C)CC1`, the “Percent Effect” value (50 µM) is reported as 93.86%.

`Cc1ccc([C@@H](O)CN)cc1`: where the note is “50 µM”, the “Percent Effect” value is -14.41%.

For `c1cc2sccc2c(N2CCNCC2)n1`, where the note is “50 µM”, the “Percent Effect” value was 13.67%.

Take `N#Cc1ccccn1`: the “Percent Effect” value (50 µM) was -5.392%.

Take `CNC1CCNC1=O` (stereo unspecified): the “Percent Effect” value (50 µM) was 22.45%.

For the compound `O=C(C[C@H]1[C@H]2CN(Cc3ccncc3)C[C@@H]12)N1CCCC1.O=C(O)C(F)(F)F.O=C(O)C(F)(F)F`, the “Percent Effect” value (10 µM) was -5.891%.

On to `CC(C)N1CCN(Cc2ccc(N)nc2)CC1`, for which, under “50 µM”, the “Percent Effect” value is -5.951%.

With `O=C(N[C@H]1COC[C@@H]1N1CCCC1)c1c[nH]nc1C1CCCCC1`, the “Percent Effect” value (10 µM) came to 7.68%.

For `CN1CCN(c2ncnc3ccsc23)CC1`, the “Percent Effect” value (50 µM) was -1.262%.

As to `Cc1nc(C(=O)N[C@H]2COC[C@@H]2N2CCCCC2)cs1`, the “Percent Effect” value (10 µM) is 24.19%.
